Bioassay records (PubChem)
An excerpt weighted towards active compounds, which were near 1.6% of everything screened.
KCNQ2 inh – rat KCNQ2 potassium channel inhibitors, primary screen, cell-based, CHO-K1, FluxOR thallium flux, B-score; 1.1% of 310,000 active; AID 2156, 2009; 20 min; hits give low values; Potassium voltage-gated channel subfamily KQT member 2 (Rattus norvegicus), O88943; B-score at 10 µM;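 active = fluorescence ratio B-score at most minus 3 library SDs, with starting brightness B-score within 2 library SDs, cut at about -5.5 in these data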
Target sequence (O88943 whole entry, looked up): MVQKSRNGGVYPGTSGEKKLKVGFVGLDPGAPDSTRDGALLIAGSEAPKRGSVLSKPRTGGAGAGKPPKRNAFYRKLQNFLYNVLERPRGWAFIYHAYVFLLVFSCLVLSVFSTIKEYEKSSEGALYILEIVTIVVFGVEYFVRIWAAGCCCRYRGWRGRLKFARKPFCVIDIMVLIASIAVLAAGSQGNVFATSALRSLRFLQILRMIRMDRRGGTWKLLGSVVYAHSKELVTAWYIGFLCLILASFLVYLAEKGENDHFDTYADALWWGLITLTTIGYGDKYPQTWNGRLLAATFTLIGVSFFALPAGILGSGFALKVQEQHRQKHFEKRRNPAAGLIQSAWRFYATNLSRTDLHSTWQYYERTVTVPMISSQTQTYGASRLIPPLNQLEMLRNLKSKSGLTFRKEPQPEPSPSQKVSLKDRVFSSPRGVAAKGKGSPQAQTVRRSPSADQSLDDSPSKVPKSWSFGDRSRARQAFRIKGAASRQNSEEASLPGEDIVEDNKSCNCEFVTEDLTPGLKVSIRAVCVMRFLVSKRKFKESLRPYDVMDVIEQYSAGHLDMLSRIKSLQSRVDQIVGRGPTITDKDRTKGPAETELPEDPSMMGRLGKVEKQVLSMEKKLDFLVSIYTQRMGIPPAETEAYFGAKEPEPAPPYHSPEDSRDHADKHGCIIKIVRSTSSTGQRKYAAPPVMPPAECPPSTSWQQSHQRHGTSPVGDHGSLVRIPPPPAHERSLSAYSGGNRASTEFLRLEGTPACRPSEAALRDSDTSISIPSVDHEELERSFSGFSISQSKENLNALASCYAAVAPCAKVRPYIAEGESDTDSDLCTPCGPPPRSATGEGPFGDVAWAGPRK
KCNQ2 enhance – potentiators of rat KCNQ2 potassium channel; 0.54% of 310,000 active; AID 2239, 2010; CHO-K1 KCNQ2, FluxOR thallium flux fluorescence; hits give high values; B-score at 10 µM; Potassium voltage-gated channel subfamily KQT member 2 (Rattus norvegicus), O88943;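 active = fluorescence ratio B-score at least 3 SD of library B-scores, with initial fluorescence B-score within 3 of them, cut at about 5.3 in these data; same plate scores as AID 2156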;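 note: B-score of peak minus minimum over baseline fluorescence ratio after K+ and Tl+ stimulus; positive B-score means potentiation of KCNQ2 with more thallium influx and brighter signal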
* = called active by the depositor; i = inactive; x = no result shown.

SMILES	KCNQ2 inh	KCNQ2 enhance
CCC(CC)C(=O)OCC(=O)Nc1cc(OC)c([N+](=O)[O-])cc1C	i	x
c1ccc(Nc2scc(-c3ccccc3)[n+]2Cc2ccco2)cc1	-6.4*	-6.4
N#Cc1ccccc1Sc1ccccc1C(=O)OCC(=O)NC12CC3CC(CC(C3)C1)C2	i	6.3*
O=C(CCC(=O)c1cccs1)NCc1cccc(Cl)c1	-6.3*	-6.3
O=C(COC(=O)c1ccccc1F)Nc1cccnc1Cl	i	0.07
CCC(C)(C)n1nnnc1C(c1cc2cc(C)ccc2[nH]c1=O)N1CCCc2ccccc21 (stereo not given)	i	34*
O=C(Nc1ccccc1)C1=C[C@H](c2ccc3c(c2)OCO3)C[C@H](OCc2ccc(CO)cc2)O1	i	x
CCCc1ccc(C(=O)NNc2ccccc2F)cc1	i	0.53
Cc1cc(-c2n[nH]c(=S)n2-c2ccc(F)cc2)nn1C	-6.3*	-6.3
CN(C)CCCNC(=O)C(=O)NCC1CCCO1 (stereo not given)	i	0.05
CCn1c(=O)c2cc(C(=O)N(C)c3cc(C)ccc3OC)sc2c2ccccc21	-6.4*	-6.4
O=Cc1ccc(O)c2ncccc12	i	7.2*
Cc1ccccc1NC(=O)c1ccc(C)c(S(=O)(=O)Nc2cccnc2)c1	i	x
COc1ccccc1NC(=O)N(Cc1ccco1)Cc1cc2cc(C)cc(C)c2[nH]c1=O	-6*	-6
O=C(c1cc2c(s1)-c1ccccc1OC2)N1CCc2ccccc2C1	-5.6*	-5.6
COc1ccc(C(=O)NC(=S)NCc2ccco2)cc1Br	i	0.32
Cc1nc2c(c(=O)c3ccccc3n2C)c(=O)n1C1CCCCCC1	i	0.08
CCCc1c(-c2ccc(O)cc2)nn(-c2ccc(O)cc2)c1-c1ccc(O)cc1	-6.6*	-6.6
Cc1ccc(C2(c3ccc(C)cc3)CC2C(=O)Nc2ccc([N+](=O)[O-])cc2O)cc1 (stereo not given)	-7.8*	-7.8
Cc1ccc(N=C2CCCCCN2C)c(C#N)c1	i	x
CCOC(=O)N1CCN(C(=O)Cc2ccccc2OC)CC1	i	0.02
O=C(CCc1ccccc1)N/N=C/c1cccc([N+](=O)[O-])c1	i	2.2
O=C(Nc1ccc2c(c1)N(S(=O)(=O)c1cccs1)CCC2)c1c(F)cccc1Cl	-6.4*	-6.4
O=c1c2cc(F)ccc2[nH]c(=S)n1Cc1ccc(F)cc1	i	x
O=C(Nc1ccccc1N1CCOCC1)C1(c2ccc(Cl)cc2)CCC1	-6.5*	-6.5
SMILES	KCNQ2 inh	KCNQ2 enhance
C/C(=C\C(=O)c1ccc(F)cc1)NCc1ccc2c(c1)OCO2	i	x
O=C(NCc1ccccc1)C(c1cccs1)N(Cc1cccs1)C(=O)c1cnccn1 (stereo not given)	-6*	-6
COc1ccc(CN(CC(O)COc2cccc3[nH]cc(C)c23)C(C)(C)C)cc1 (stereo not given)	-5.9*	-5.9
Clc1cccc(N/N=C(\Cc2nc3ccccc3[nH]2)c2ccccc2)c1	-6.3*	-6.3
CCOc1ccc(NC(=O)CS(=O)(=O)c2cn(CC)c3ccccc23)cc1	i	1
COc1cccc(C2C(=O)N(C3CCCCC3)CC(=O)N2Cc2ccc(F)cc2)c1 (stereo not given)	-7*	-7
CCCN(CC1CC1)C(=O)COc1ccccc1C(=O)NCc1ccccc1	-7.7*	-7.7
COc1ccc(N2CCN(C(CNS(=O)(=O)c3cc(F)ccc3F)c3cccnc3)CC2)cc1 (stereo not given)	i	x
O=c1nc(SCc2c(F)cccc2Cl)nc(-c2ccc(Cl)cc2)[nH]1	i	2.9
C=CCn1c(SCC(=O)c2cccs2)nc2sc(C)c(C)c2c1=O	i	x
S=C(Sc1ccc(Cl)cc1)Sc1ccc(Cl)cc1	i	x
Cc1ccc2c(c1)NC(=O)C(CC(=O)N(C)Cc1ccccc1)O2 (stereo not given)	i	x
CCC(=O)Nc1ccc(SC#N)cc1C	i	0.11
COc1ccc(-c2cc(N)n(S(=O)(=O)c3c(F)c(F)c(F)c(F)c3F)n2)cc1OC	-8.8*	-8.8
CC(C)N(CCc1ccncc1)C(=S)Nc1cccc(Cl)c1	i	x
O=C(CSc1nnnn1-c1cccnc1)Nc1ccccc1F	i	0.01
CCOc1ccccc1C(=O)Nn1c(C2CCC2)nc2ccccc2c1=O	-6.8*	-6.8
COc1ccc(CNCc2cccc(Cl)c2)cc1	i	0.35
CC(CCc1ccco1)NC(=O)CSc1cc(=O)n(C)c2ccccc12 (stereo not given)	i	0.24
COc1ccccc1N1CCN(C(=O)CSc2nnc3c4ccccc4nc(Cc4ccccc4)n23)CC1	i	0.63
O=C(NC(=S)Nc1ccc2oc(=O)ccc2c1)c1cccc(Cl)c1	i	0.04
CC1(C)CCc2cc(CN3CCN(c4ccccn4)CC3)ccc2O1	i	1.7
CCO[C@@H]1OC(C(=O)O)=C[C@H](C2CC2)[C@H]1CCCO	i	x
CCc1cc(SC#N)cc(C)c1NC(=O)CCl	i	11*
Cc1cccc(-c2nc(NCCCN3CCOCC3)c3ccccc3n2)c1	-5.9*	-5.9
SMILES	KCNQ2 inh	KCNQ2 enhance
CCOC(=O)N1CCC(N2C(=O)c3ccccc3C2Nc2ccc(S(=O)(=O)N3CCOCC3)cc2)CC1 (stereo not given)	i	1.5
CC(C)CO/C(=N/S(=O)(=O)c1ccccc1)c1ccccc1	i	0.96
Cc1noc(C)c1CSCC(=O)N1CCN(c2ccc(F)cc2)CC1	i	x
COC(=O)CN1C(=O)N/C(=C/c2ccccc2OC)C1=O	i	0.88
O=C1CC(N2CCN(Cc3ccccc3)CC2)C(=O)N1CCc1ccccc1 (stereo not given)	i	0.92
CC(C)(C)c1ccc(CSc2nnc(-c3ccccn3)n2Cc2ccco2)cc1	-5.6*	-5.6
CCOC(=O)N1c2ccccc2Sc2ccccc21	i	x
Cc1ccn(C(=O)c2ccc(NC(=O)CC(C)C)cc2)n1	i	0.14
O=C(NCc1c(Cl)cccc1Oc1ccccc1)c1ccccc1	i	x
COc1cc(OC)c(OC)cc1CN(C)CC1CCCN(CCc2ccccc2F)C1 (stereo not given)	i	0.01
CC1CCC(C(C)C)C(OC(=O)COC(=O)c2cc(O)ccc2N)C1 (stereo not given)	i	0.16
CCN(CC)C(=O)Oc1ccc2ccccc2c1Br	i	x
CC(C)(C)NC(=O)COc1coc(CN2CCN(Cc3ccccc3)CC2)cc1=O	i	0.2
COc1ccc(OC)c(NC(=O)c2c3c(nc4ccccc24)CCC3)c1	-6.1*	-6.1
CCCCN(CCCC)C(=O)C1(P(=O)(c2ccccc2)c2ccccc2)CCC1	-6.2*	-6.2
O=C(c1cc2cc(Cl)ccc2[nH]1)N1CCN(c2ccccn2)CC1	i	0.25
